Experimental data published in PubChem BioAssay (NCATS).
Inconclusive results are not listed. A call without a number means that no potency is given here. Activity calls are given as the source filed them. Calls follow the shape of the dose curve; as a rule, active = well fitted activation curve with a large enough effect; inconclusive = small, poorly fitted or top-dose-only effect; inactive = flat fitted curve, though single readings scatter.

Test: HEK293 24hr Apoptosis Induction qHTS against the NCATS CANVASS Library (AID 1347359)
Details: HEK293 caspase-3/7 activation, Caspase-Glo luminescence; series mostly up to 46.1 µM
Excerpt: Natural products and their derivatives continue to be wellsprings of nascent therapeutic potential. However, many laboratories have limited resources for biological evaluation, leaving their previously isolated or synthesized compounds largely or completely untested. To address this issue, the Canvass library of natural products was assembled (https://tripod.nih.gov/canvass), in collaboration with academic and industry researchers, for quantitative high-throughput screening (qHTS) across a diverse set of cell-based and biochemical assays. The pure (>85% purity by liquid chromatography/mass spectrometry [LC/MS]) Canvass library of 346 natural products were submitted by 45 academic laboratories and companies around the world. We collected pure natural products to circumvent deconvolution and structure elucidation due to time and resource limitations. The library was formatted into 1536-well plates and evaluated in 50 qHTS (in an 11-pnt concentration series) bioassays with broad scope of disease-relevant mechanisms. The resulting data set from 50 different assays was then systematically analyzed to identify overall trends and specific natural products with interesting biological activities. Reported herein are the results of each individual qHTS and their corresponding assay protocol. The Caspase-Glo (R) (Promega) is a homogeneous, luminescent assay that measures caspase activity. The detection substrate contains tetrapeptide sequence DEVD in an "add-mix-measure" format. The reagent generates a luminescent signal produced by a thermostable luciferase. The luminescence is proportional to the amount of caspase activity in the assay reaction. National Center for Advancing Translational Sciences (NCATS), Rockville, MD National Institute of Health (NIH), Bethesda, Maryland
Cancer Cell Apoptosis Assay 1. In a 1536 well, white solid bottom tissue culture plates (Corning 7494), HEK293 cancer cells in DMEM + 10% FBS + 1% P/S media were dispensed in each well at a final concentration of 500 cells / well (5uL volume) using the Multidrop Combi (Thermo Fisher Scientific) dispenser. 2. Compounds were pin transferred (~23nL volume) via Wako Pin-tool (Wako Automation, Richmond VA) equipped with a 1536 pin head. The assay plates were treated with compounds in a concentration series with a final concentration range of […] to 103uM. 3. Doxorubicin was used as a control in a 16pnt titration (1mM; 1:2 dilution; 16-points; n = 2; column 3, rows 1 - 32) and was pin transferred via Wako Pin-tool equipped with a 1536 pin head. The final concentration range of doxorubicin is 0.1nM - 4uM. 4. The assay plates were incubated for 24 hours at 37 degrees C/5% CO2/95% Rh. 5. 3uL Caspase-Glo 3/7 (R) (Promega) detection reagent was then added to the assay plates (columns 2 - 48, rows 1 - 32) and incubated at room temperature, covered from light, for 15 min. 6. Luminescence signal was acquired via the ViewLux plate reader (PerkinElmer) using a clear filter, 20 second exposure and 2x binning settings.

Row | SMILES | Potency
1 | COC12OC1(C13OC1(OC)C(=O)c1cc4cc(C)oc(=O)c4c(O)c1C3O)C(O)c1c(cc3cc(C)oc(=O)c3c1O)C2=O (stereo not given) | inactive
2 | CC(C)[C@]12CC[C@@]3(C)[C@H](C)CC[C@H](O)[C@@]3(CC1)c1cc3c(cc12)[nH]c1ccccc13 | inactive
3 | C/C=C(/C)c1c(Cl)c(OC)c(C)c2c1Oc1c(Cl)c(O)c(Cl)c(C)c1C(=O)O2 | inactive
4 | C=C[C@](Cl)(CBr)CCC=C(C)C | inactive
5 | C[C@H](c1cnc(N)[nH]1)c1ccc(O)c2[nH]cc(-c3cnc(-c4c[nH]c5ccccc45)c(=O)[nH]3)c12 | inactive
6 | C/C=C/C1C=CC2CC(C)CC(C)C2C1C(=O)CC(=O)NC(CO)C/C=C/CCCCC (stereo not given) | inactive
7 | C/C=C/C(=O)C1(O)CC2CC(C(=O)O)CC(C)C2C1C1=C2C(=O)NC(=O)C2=C(CCCCC)C(C)O1 (stereo not given) | inactive
8 | CC[C@@H](c1cc(OC)c(OC)cc1OC)[C@H](C)[C@@H](/C(C)=C/c1cc(OC)c(OC)cc1OC)c1cc(OC)c(OC)cc1OC | inactive
9 | C/C=C1/C2=CCCN3C(=O)O[C@H]([C@H]1O)[C@H]23 | inactive
10 | Cc1occ2c1C(=O)c1c(cc(O)c(O)c1O)C2=O | inactive
11 | CC[C@@H]1C[C@@]2(CC)OC(=O)[C@@]3(CC)[C@H](CC)[C@@H]1[C@@H]23 | inactive
12 | C[n+]1cc2cc(C(N)=O)[nH]c3c(=N)c(Cl)c(N)c1c23 | inactive
13 | C=CC(C)(C)C(=O)[C@@H](C)[C@@H]1CC[C@@](C)(C=C)O1 | inactive
14 | CN1CC[C@@]2([C@@]34CCN(C)[C@@H]3Nc3ccccc34)c3ccccc3N[C@@H]12 | inactive
15 | CC[C@@H]1[C@H](C)[C@H](c2cc(OC)c(OC)cc2OC)[C@@H](C)[C@H](c2cc(OC)c(OC)cc2OC)[C@]12C=C(OC)C(=O)C=C2OC | inactive
16 | COc1ccc(-c2oc3cc(OC)cc(OC)c3c(=O)c2O)cc1 | inactive
17 | CN1CC[C@]23c4ccccc4N[C@H]1[C@]21CCN(C)[C@H]3Nc2ccccc21 | inactive
18 | CC1=C2CC[C@]3(C)[C@H](CC=C4[C@@H]5CC(C)(C)CC[C@@H]5C(=O)[C@H](O)[C@]43C)[C@@]2(C)C=C(O)C1=O | inactive
19 | O=C(OC[C@H]1O[C@@H](OC(=O)c2cc(O)c(O)c(O)c2)[C@H](OC(=O)c2cc(O)c(O)c(O)c2)[C@@H](OC(=O)c2cc(O)c(O)c(O)c2)[C@@H]1OC(=O)c1cc(O)c(O)c(O)c1)c1cc(O)c(O)c(O)c1 | inactive
20 | CCC(=O)N[C@@H](C[C@H](C)C(Cl)(Cl)Cl)C(=O)N1C(=O)C=C(OC)[C@@H]1CC(C)C | inactive

Row | SMILES | Potency
21 | C[C@H](CCC(O)C(C)(O)CO)[C@@]1(O)CC[C@@]2(C)C3=C(CC[C@@]21C)[C@@]1(C)CCC(OC(=O)CCC(=O)O)C(C)(C)[C@@H]1CC3 (stereo not given in full) | inactive
22 | C/C=C(/C)c1c(Cl)c(O)c(C)c2c1Oc1c(Cl)c(O)c(Cl)c(C)c1C(=O)O2 | inactive
23 | C=C1CC[C@@H](O[C@H]2C[C@@](O)([C@H](C)NC(=O)c3[nH]c(C)c(Cl)c3Cl)[C@H](O)[C@@H](C)O2)[C@@H]2C=C[C@H](C)C(/C(O)=C3/C(=O)[C@H](C(C)C)N([C@@H]4O[C@H](C)[C@H](OC(N)=O)[C@H](OC(C)=O)[C@@H]4OC)C3=O)[C@@H]12 (stereo not given in full) | inactive
24 | Cc1cc(O)cc2c1C(=O)c1c(O)cc(O)cc1C2=O | inactive
25 | CC(=O)N[C@H](C)c1nc(/C=C/C=C/C(=O)CC2CC(=O)CC[C@]2(C)O)cs1 (stereo not given in full) | inactive
26 | C[C@H]1C=C[C@H]2CCCC[C@@H]2[C@H]1C(=O)[C@H]1CC2=C(C(=O)O)CCN2C1=O | inactive
27 | C=C[C@@]1(C)CC[C@@H]([C@H](C)C(C)=O)O1 | inactive
28 | CC(C)=CCC[C@]1(C)[C@H]2CC(=O)[C@@]3(CO3)[C@@H]1C2 | inactive
29 | O=c1cc(-c2ccc(O)cc2)oc2cc(O)c([C@@H]3OC(CO)[C@H](O)[C@@H](O)[C@H]3O)c(O)c12 (stereo not given in full) | inactive
30 | CC(C)[C@@H]1CC(=O)c2coc3c2[C@H]1C[C@@H](C)C3=O | inactive
31 | C/C1=C/[C@@H](C)[C@H](O)[C@@H](O)/C=C/CC/C=C/C(=O)O[C@@H]1[C@H](C)C(=O)CCCC1CC(=O)NC(=O)C1 | inactive
32 | COc1ccc([C@@H]2c3cc4c(cc3C[C@H](C)C2C)OCO4)cc1OC (stereo not given in full) | inactive
33 | CN1CC[C@]2(c3cccc4c3N[C@H]3N(C)CC[C@@]43[C@]34CCN(C)[C@H]3Nc3ccccc34)c3ccccc3N[C@H]12 | inactive
34 | C[C@@]1(CCC(=O)Nc2c(O)ccc(C(=O)O)c2O)C(=O)C=C[C@]23C[C@H]4C[C@H](O[C@@]4(C)C2)C31 (stereo not given in full) | inactive
35 | C=C1C[C@]23C=CC(=O)[C@@](C)(CCCC(C)C(=O)N[C@@H](CO)C(=O)O)[C@@H]2C[C@@H]1CC3 (stereo not given in full) | inactive
36 | CCC(=O)CCCCC[C@@H]1NC(=O)[C@H]2CCCCN2C(=O)[C@H](C(C)C)NC(=O)[C@H](Cc2cn(OC)c3ccccc23)NC1=O | inactive
37 | CC1=C(C)C(=O)OC(C(C)C2(O)CCC3C4C5OC5C5(O)CC=CC(=O)C5(C)C4CCC32C)C1 (stereo not given) | inactive
38 | CC[C@H]1[C@@H](C)[C@@H](c2cc(OC)c(OC)cc2OC)[C@H](C)[C@@H](c2cc(OC)c(OC)cc2OC)[C@@]12C=C(OC)C(=O)C=C2OC | inactive
39 | CCC(C)=C1OC(=O)[C@H](C)[C@H](O)[C@H](Cc2cccnc2)NC(=O)C(NC(=O)c2ncccc2O)C(C)OC1=O (stereo not given in full) | inactive
40 | C=C1CC[C@@H](Br)C(C)(C)[C@]12CC=C(C)C(=O)C2 | inactive
